Each structure is given as a SMILES string. Inconclusive results are not listed. Where a call stands in place of a potency, no number is given. Active and inactive are the calls of the source. Calls come from the whole dose curve; as a rule, active = well fitted inhibition curve with a large enough effect; inconclusive = small, poorly fitted or top-dose-only effect; inactive = no such curve, though single readings can be large or run the other way.

The assay deals with Retinaldehyde dehydrogenase 3 (Homo sapiens) (UniProt P47895). Put plainly: qHTS for Inhibitors of the Aldehyde Dehydrogenase Family (ALDH1A3) Primary screen (AID 2061315). To be noted: ALDH inhibition qHTS; series mostly up to 56 µM. In general terms: Quantitative high-throughput screening tests each substance at several concentrations.
For `CC(N[C@H]1C[C@H]1c1ccccc1)c1ccc2c(c1)OCCO2` (stereo partly drawn), the Potency entry was “inactive”. In the case of `c1ccc([C@@H]2C[C@H]2NC2CCNCC2)cc1` it was “inactive”; in that of `COC1CC(OC2CCC3(C)C(=CCC4C3CCC3(C)C(C(C)OC5OC(COC6OC(CO)C(O)C(O)C6O)C(O)C(O)C5O)CCC43O)C2)OC(C)C1OC1OC(C)C(O)C(OC)C1O` (stereo not drawn), “inactive”. Take `CCN1C[C@]2(COC)[C@H](O)C[C@H](OC)[C@]34[C@@H]5C[C@]6(O)[C@H](OC(=O)c7ccccc7)[C@@H]5[C@@](O)([C@H]([C@H](OC)[C@H]23)[C@@H]14)[C@@H](O)[C@@H]6OC`: the Potency result is “inactive”. In the case of `O=C(N[C@H]1CN2CCC1CC2)c1cc2cccc(Cl)c2s1` it was “inactive”.

On to `CC(CCc1ccc(O)cc1)O[C@@H]1O[C@H](CO[C@H]2OC[C@](O)(CO)[C@H]2O)[C@@H](O)[C@H](O)[C@H]1O` (stereo partly drawn), for which the Potency entry was “inactive”. For `CCC1CC2CN3CCc4c([nH]c5ccccc45)C(C(=O)OC)(C2)C13` (stereo not drawn), the Potency entry is “inactive”. Next, `C=C(C)C(=O)O[C@H]1[C@@H]2[C@H](C)C(=O)O[C@@H]2C[C@@H](C)[C@@H]2C=CC(=O)[C@]21C`: “inactive”.

The values are drawn from PubChem BioAssay (NCATS).
